PMC5540273 (PLoS ONE, 2017)

Key:
Details in all cases: concentration: 1 μM, replicates: in singlicate; n = 1
BUB1 = test system: BUB1
CAMK1B = test system: CAMK1B
CAMK1D = test system: CAMK1D
CAMK1G = test system: CAMK1G
CAMK1 = test system: CAMK1
CAMK2A = test system: CAMK2A
CAMK2B = test system: CAMK2B
CAMK2D = test system: CAMK2D
CAMK2G = test system: CAMK2G
CAMK4 = test system: CAMK4
CAMKK1 = test system: CAMKK1
CAMKK2 = test system: CAMKK2
CASK = test system: CASK
CDC2L1 = test system: T1, CDC2L1
T1 construct: gene CDK11B

CDC2L2 = test system: CDC2L2
CDC2L5 = test system: T2, CDC2L5
T2 construct: gene CDK13

CDK11 = test system: T3, CDK11
T3 construct: gene CDK19

CDK2 = test system: CDK2
CDK3 = test system: CDK3
CDK4-cyclinD1 = test system: CDK4-cyclinD1
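Also: KINOMEscan kinase panel screen.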

| SMILES | %Inh (BUB1) | %Inh (CAMK1B) | %Inh (CAMK1D) | %Inh (CAMK1G) | %Inh (CAMK1) | %Inh (CAMK2A) | %Inh (CAMK2B) | %Inh (CAMK2D) | %Inh (CAMK2G) | %Inh (CAMK4) | %Inh (CAMKK1) | %Inh (CAMKK2) | %Inh (CASK) | %Inh (CDC2L1) | %Inh (CDC2L2) | %Inh (CDC2L5) | %Inh (CDK11) | %Inh (CDK2) | %Inh (CDK3) | %Inh (CDK4-cyclinD1) |
| --- | --- | --- | --- | --- | --- | --- | --- | --- | --- | --- | --- | --- | --- | --- | --- | --- | --- | --- | --- | --- |
| COc1ccc(S(=O)(=O)NC2CCN(c3cc(C)nc(Nc4cccc(C#N)c4)n3)CC2)cc1.O=C(O)C(F)(F)F [GSK1653539] | 0% | 1% | 17% | 0% | 0% | 0% | 0% | 6% | 11% | 0% | 2% | 16% | 0% | 0% | 37% | 0% | 0% | 0% | 0% | 0% |
| CCn1cnc2c(N)ncnc21 [GW345098] | 3% | 0% | 10% | 0% | 9% | 6% | 8% | 0% | 0% | 1% | 8% | 2% | 31% | 1% | 6% | 0% | 0% | 0% | 1% | 0% |
| CC(C)Oc1ccc2c(-c3ccnc(Nc4ccc(N5CCN(C)CC5)cc4)n3)cnn2n1 [GW696155] | 99.4% | 96.3% | 97.8% | 56% | 71% | 44% | 31% | 54% | 48% | 0% | 40% | 44% | 23% | 63% | 51% | 0% | 19% | 0% | 17% | 94.4% |
| COC(=O)Nc1nc2cc(Oc3ccc(NC(=O)Nc4cc(F)ccc4F)cc3)ccc2[nH]1.Cl [GW701424] | 77% | 27% | 20% | 7% | 4% | 0% | 0% | 20% | 11% | 0% | 0% | 4% | 0% | 0% | 6% | 0% | 0% | 0% | 0% | 20% |
| CC(C)(C)n1cnc2c(N)ncnc21 [SKF-97359] | 52% | 63% | 1% | 0% | 0% | 0% | 0% | 0% | 0% | 0% | 0% | 0% | 0% | 0% | 0% | 0% | 0% | 0% | 0% | 21% |
| C[C@@H](Oc1cc(-n2cnc3ccc(NC(=O)NC(C)(C)C)cc32)sc1C(N)=O)c1ccccc1Cl [GSK346294] | 35% | 32% | 19% | 2% | 11% | 9% | 0% | 18% | 23% | 3% | 3% | 24% | 11% | 0% | 13% | 0% | 4% | 0% | 9% | 8% |
| Fc1ccc(-c2ncn(CCCN3CCOCC3)c2-c2ccccn2)cc1 [SB-211742] | 0% | 0% | 0% | 0% | 0% | 6% | 10% | 0% | 11% | 20% | 16% | 19% | 0% | 1% | 0% | 21% | 0% | 0% | 43% | 22% |
| O=C(NCCNc1ccnc(Nc2ccc(F)cc2)n1)c1cc2ccccc2s1 [GSK1379874] | 49% | 0% | 1% | 0% | 1% | 0% | 0% | 7% | 18% | 0% | 5% | 0% | 1% | 0% | 8% | 0% | 0% | 0% | 0% | 0% |
| Cc1cccc(-c2nc(-c3ccc(S(C)(=O)=O)cc3)sc2-c2ccncc2)c1 | 25% | 0% | 15% | 9% | 5% | 0% | 0% | 4% | 5% | 0% | 4% | 5% | 0% | 0% | 0% | 9% | 0% | 14% | 3% | 0% |
| CN(C(=O)c1ccc(-c2cc(-c3c[nH]nc3-c3ccccn3)ccn2)cc1)C1CCOCC1 [GW810083] | 0% | 41% | 20% | 0% | 0% | 0% | 0% | 0% | 17% | 20% | 12% | 25% | 0% | 0% | 0% | 11% | 52% | 0% | 0% | 31% |
| COc1ccc(CNC(=O)NC2CCN(c3ccnc(Nc4ccc(OC)cc4)n3)C2)cc1 (stereo not drawn) [GSK1379727] | 56% | 47% | 21% | 0% | 18% | 0% | 0% | 0% | 8% | 0% | 0% | 4% | 16% | 0% | 8% | 0% | 1% | 0% | 13% | 18% |
| CSc1ccc(-c2cc3ncnc(SCC(=O)O)c3s2)cc1 | 24% | 0% | 0% | 0% | 0% | 0% | 0% | 0% | 0% | 3% | 44% | 45% | 0% | 7% | 0% | 0% | 0% | 0% | 40% | 0% |
| O=c1cc(N2CCOCC2)nc2n(Cc3cccc(F)c3)ccn12 [GSK2297430] | 0% | 4% | 15% | 0% | 4% | 0% | 0% | 0% | 13% | 11% | 25% | 3% | 0% | 3% | 6% | 0% | 0% | 7% | 1% | 0% |
| Cc1cccc(-c2nc(Nc3ccc4ncsc4c3)c3ccccc3n2)n1 [GW867588] | 47% | 21% | 14% | 0% | 26% | 0% | 0% | 2% | 9% | 0% | 0% | 20% | 1% | 0% | 13% | 0% | 0% | 9% | 6% | 0% |
| O=C1NC(=O)C(N2CCc3ccccc32)=C1c1cccc(Cl)c1 [SB-408010] | 0% | 0% | 17% | 0% | 24% | 0% | 0% | 10% | 0% | 1% | 7% | 0% | 0% | 0% | 5% | 0% | 0% | 0% | 0% | 0% |
| Cc1cccc(Cn2ccn3c(=O)cc(N4CCOCC4)nc23)c1 [GSK2297542] | 34% | 19% | 70% | 9% | 71% | 0% | 0% | 9% | 28% | 20% | 5% | 27% | 20% | 0% | 15% | 0% | 0% | 8% | 20% | 0% |
| O=c1cc(N2CCOCC2)nc2n(Cc3cccc4ccccc34)ccn12 [GSK2333389] | 32% | 4% | 15% | 0% | 0% | 0% | 0% | 0% | 0% | 0% | 0% | 0% | 0% | 0% | 0% | 0% | 0% | 12% | 0% | 0% |
| Cl.Nc1ncnc2occ(-c3ccc(NC(=O)Nc4cc(C(F)(F)F)ccc4F)cc3)c12 [SB-707548] | 17% | 36% | 23% | 0% | 22% | 0% | 0% | 0% | 25% | 32% | 9% | 25% | 5% | 25% | 49% | 97.4% | 100% | 80% | 89% | 3% |
| Cn1ccc2ncnc(Oc3ccc(NC(=O)Nc4ccncc4)c(Cl)c3)c21 | 11% | 0% | 0% | 0% | 0% | 0% | 0% | 0% | 0% | 7% | 0% | 2% | 0% | 0% | 0% | 25% | 0% | 0% | 0% | 0% |
| Cc1nnc(-c2ccc(C)c(-c3ccc(C(=O)Nc4ccc(NS(C)(=O)=O)cc4)cc3)c2)o1 [GW702865] | 35% | 10% | 2% | 0% | 4% | 0% | 1% | 0% | 0% | 0% | 0% | 0% | 23% | 0% | 8% | 0% | 0% | 0% | 1% | 36% |
| Nc1nc(-c2ccc3c(N)n[nH]c3c2)cc(N2CCCC2)n1 [GSK2227430] | 30% | 3% | 20% | 0% | 25% | 0% | 0% | 0% | 21% | 0% | 0% | 10% | 0% | 0% | 14% | 0% | 1% | 0% | 0% | 0% |
